Consider 40 targets from the supplement of paper PMC10849652.

Targets with a hit are over-represented here; the source holds about 7,900 in all. About 0.6% of all pairs of compound and target were hits. Values without a mark were called inactive.

Chain of UniProt Q6P3W2 (Q6P3W2 whole entry, looked up): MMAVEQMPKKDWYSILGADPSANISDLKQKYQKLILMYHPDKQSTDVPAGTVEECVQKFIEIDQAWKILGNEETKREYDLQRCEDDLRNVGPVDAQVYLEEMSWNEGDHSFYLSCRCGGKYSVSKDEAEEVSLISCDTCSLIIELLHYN
Chain of UniProt Q96A65 (Q96A65 whole entry, looked up): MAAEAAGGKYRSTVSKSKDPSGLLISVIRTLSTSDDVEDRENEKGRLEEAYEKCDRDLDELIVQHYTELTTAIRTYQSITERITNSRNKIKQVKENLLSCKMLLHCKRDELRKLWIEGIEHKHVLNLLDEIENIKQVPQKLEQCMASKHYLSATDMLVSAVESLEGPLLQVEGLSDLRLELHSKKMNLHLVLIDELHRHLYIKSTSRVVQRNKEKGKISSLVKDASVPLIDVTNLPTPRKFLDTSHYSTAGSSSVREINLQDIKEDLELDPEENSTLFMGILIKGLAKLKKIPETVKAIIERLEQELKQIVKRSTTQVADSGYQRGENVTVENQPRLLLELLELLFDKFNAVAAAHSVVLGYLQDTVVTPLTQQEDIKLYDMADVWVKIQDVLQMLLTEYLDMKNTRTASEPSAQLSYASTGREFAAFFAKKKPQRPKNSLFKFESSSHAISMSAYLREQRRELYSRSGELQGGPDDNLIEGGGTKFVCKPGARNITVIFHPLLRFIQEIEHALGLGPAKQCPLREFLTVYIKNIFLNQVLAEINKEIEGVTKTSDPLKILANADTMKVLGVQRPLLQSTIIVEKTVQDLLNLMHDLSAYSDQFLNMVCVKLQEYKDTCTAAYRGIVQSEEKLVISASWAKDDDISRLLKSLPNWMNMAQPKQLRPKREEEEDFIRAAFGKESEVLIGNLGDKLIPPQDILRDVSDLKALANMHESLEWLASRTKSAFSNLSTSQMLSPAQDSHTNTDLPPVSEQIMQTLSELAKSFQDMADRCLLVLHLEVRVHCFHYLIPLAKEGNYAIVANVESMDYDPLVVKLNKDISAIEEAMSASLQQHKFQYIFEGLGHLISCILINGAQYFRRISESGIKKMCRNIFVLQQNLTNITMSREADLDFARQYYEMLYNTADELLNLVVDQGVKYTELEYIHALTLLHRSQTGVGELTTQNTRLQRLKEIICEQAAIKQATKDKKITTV
Chain of UniProt Q9BSJ8 (Q9BSJ8 whole entry, looked up): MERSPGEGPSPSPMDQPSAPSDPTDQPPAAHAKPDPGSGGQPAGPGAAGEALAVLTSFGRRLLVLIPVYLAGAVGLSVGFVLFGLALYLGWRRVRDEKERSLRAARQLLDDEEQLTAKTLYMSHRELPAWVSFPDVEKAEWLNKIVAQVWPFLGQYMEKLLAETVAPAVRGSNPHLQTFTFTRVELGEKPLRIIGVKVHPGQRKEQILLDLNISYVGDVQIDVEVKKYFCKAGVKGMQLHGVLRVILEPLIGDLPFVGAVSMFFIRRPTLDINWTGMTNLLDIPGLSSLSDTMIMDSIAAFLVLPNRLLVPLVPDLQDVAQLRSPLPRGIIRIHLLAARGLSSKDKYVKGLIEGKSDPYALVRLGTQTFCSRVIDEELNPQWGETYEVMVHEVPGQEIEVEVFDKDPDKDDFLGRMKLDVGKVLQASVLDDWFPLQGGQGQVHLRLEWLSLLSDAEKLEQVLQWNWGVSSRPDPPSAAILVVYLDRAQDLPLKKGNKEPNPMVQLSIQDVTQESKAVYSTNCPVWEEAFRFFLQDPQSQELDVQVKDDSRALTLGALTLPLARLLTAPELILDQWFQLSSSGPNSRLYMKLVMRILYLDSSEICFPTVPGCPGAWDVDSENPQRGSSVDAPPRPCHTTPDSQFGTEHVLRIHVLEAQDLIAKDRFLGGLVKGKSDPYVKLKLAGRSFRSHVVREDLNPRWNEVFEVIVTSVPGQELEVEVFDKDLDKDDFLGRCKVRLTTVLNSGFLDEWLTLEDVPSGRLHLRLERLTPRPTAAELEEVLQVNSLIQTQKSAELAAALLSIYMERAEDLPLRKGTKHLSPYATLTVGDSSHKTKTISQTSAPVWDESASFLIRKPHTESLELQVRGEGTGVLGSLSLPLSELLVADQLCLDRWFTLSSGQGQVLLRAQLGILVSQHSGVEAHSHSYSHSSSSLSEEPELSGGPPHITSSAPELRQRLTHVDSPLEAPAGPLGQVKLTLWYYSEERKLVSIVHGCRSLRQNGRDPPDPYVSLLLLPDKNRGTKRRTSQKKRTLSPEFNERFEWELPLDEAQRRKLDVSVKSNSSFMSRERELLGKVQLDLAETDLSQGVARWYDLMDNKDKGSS
Chain of UniProt O60911 (O60911 whole entry, looked up): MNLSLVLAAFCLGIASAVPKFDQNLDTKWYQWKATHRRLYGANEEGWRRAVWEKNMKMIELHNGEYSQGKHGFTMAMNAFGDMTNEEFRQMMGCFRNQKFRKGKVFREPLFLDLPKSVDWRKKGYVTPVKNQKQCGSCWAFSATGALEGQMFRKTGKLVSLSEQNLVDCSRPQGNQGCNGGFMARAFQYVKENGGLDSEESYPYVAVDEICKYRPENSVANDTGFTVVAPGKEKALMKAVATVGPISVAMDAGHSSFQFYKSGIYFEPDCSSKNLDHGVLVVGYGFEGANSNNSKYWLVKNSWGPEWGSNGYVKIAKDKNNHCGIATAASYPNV
Chain of UniProt Q96EV8 (Q96EV8 whole entry, looked up): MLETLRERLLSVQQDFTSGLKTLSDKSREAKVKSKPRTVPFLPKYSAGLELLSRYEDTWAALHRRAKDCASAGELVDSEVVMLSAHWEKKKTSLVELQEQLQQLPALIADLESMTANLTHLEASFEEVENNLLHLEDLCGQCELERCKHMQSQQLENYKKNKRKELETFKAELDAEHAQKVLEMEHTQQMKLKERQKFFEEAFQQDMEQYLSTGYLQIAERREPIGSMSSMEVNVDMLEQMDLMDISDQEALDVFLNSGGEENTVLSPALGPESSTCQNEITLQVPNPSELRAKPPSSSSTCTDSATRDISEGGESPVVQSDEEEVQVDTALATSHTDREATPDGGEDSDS
Chain of UniProt P09622 (P09622 whole entry, looked up): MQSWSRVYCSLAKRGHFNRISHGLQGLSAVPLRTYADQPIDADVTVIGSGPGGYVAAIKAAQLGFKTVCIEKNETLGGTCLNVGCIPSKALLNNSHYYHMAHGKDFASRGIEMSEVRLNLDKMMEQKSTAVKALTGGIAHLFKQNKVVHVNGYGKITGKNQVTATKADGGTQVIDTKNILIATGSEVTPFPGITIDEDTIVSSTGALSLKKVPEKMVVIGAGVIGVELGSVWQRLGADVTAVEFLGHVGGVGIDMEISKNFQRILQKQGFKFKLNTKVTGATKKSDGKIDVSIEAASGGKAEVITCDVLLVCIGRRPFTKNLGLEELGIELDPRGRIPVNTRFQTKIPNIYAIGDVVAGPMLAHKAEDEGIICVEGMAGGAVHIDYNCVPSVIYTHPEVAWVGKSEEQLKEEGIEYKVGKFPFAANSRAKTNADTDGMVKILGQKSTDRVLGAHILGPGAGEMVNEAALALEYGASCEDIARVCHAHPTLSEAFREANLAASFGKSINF
Chain of UniProt O60573 (O60573 whole entry, looked up): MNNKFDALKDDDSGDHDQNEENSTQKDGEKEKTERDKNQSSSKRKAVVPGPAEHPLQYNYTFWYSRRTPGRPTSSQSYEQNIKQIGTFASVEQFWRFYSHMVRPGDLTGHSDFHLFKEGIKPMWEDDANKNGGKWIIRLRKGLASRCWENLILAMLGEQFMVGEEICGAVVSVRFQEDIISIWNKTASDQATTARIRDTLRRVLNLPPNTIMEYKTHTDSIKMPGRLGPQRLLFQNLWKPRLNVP
Chain of UniProt P26641 (P26641 whole entry, looked up): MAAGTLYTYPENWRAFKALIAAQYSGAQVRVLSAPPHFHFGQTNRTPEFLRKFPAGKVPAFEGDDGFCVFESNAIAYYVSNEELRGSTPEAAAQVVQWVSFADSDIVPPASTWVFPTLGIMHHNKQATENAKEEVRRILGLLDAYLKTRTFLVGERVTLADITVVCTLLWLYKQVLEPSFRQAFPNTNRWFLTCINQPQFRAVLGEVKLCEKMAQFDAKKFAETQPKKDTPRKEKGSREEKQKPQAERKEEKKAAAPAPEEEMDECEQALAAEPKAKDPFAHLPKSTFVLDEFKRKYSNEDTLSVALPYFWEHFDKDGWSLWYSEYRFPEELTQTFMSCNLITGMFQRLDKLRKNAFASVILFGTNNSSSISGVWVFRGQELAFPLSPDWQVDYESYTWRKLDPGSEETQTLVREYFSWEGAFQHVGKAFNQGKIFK
Chain of UniProt Q96E09 (Q96E09 whole entry, looked up): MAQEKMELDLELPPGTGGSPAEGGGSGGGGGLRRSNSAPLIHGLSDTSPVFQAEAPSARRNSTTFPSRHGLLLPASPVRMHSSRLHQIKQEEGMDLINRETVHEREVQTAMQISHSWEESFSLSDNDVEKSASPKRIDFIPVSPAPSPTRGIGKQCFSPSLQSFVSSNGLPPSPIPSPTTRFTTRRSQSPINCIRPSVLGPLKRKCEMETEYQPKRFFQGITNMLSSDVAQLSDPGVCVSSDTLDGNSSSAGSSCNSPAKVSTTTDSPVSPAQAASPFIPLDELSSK
Chain of UniProt P23919 (P23919 whole entry, looked up): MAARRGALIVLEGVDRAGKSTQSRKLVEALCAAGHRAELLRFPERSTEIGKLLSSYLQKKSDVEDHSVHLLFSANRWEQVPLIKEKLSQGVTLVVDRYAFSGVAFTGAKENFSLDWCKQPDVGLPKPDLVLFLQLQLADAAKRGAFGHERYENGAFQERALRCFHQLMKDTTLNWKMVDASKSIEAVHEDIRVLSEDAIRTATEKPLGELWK
Chain of UniProt O75822 (O75822 whole entry, looked up): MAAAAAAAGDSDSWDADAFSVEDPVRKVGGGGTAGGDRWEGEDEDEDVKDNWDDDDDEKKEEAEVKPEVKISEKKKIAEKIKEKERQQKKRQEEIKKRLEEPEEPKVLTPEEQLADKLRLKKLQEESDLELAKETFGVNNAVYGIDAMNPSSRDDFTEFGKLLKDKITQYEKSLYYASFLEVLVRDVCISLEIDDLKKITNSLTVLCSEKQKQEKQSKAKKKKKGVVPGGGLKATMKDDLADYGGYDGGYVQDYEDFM

Compound in this test: CCN(CCCOc1ccc2c(Nc3cc(CC(=O)Nc4cccc(F)c4)[nH]n3)ncnc2c1)CCOP(=O)(O)O [barasertib]
Description: log2 fold change, soluble protein after heating vs DMSO (PISA); higher = thermal stabilisation; K562 cells, 10 uM, 30 min; active = over 0.2 and 3.5 SD of the protein, either way, in both replicates (recomputed). In a few lines:
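Soluble protein was defined as the supernatant after 21,000xg for 90 min. It came from K562 cells at 2×10^6 cells/mL given 10 μM compound for 30 min, heated in aliquots for 3 min across 48°C-58°C, pooled, and extracted in PBS with 0.5% NP-40 at 4°C, and was quantified by TMTpro 16plex LC-MS/MS with equalised channel sums. Thermal stability against control samples, from duplicates, is reported as log2 fold change.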
For DNAJC7 (UniProt Q99615), the log2 fold change was 0.064.
Regarding EXOC4 (UniProt Q96A65), the log2 fold change was 0.139.
Take EXOC7 (UniProt Q9UPT5): the log2 fold change is 0.036.
DPP8 (UniProt Q6V1X1): the log2 fold change was 0.014.
Regarding EIF4G1 isoform 8 (UniProt Q04637), the log2 fold change was 0.067.
The result for DTWD2 (UniProt Q8NBA8) reads 0.056.
The result for ERLIN1 (UniProt O75477) reads 0.028.
The result for DMAC1 (UniProt Q96GE9) reads 0.074; that for DYRK1A isoform 2 (UniProt Q13627), 0.004; that for ECH1 (UniProt Q13011), 0.035.
As to EHBP1L1 (UniProt Q8N3D4), the log2 fold change was 0.016.
For the target CWC27 (UniProt Q6UX04), the log2 fold change was 0.073.
Take EEF1G isoform 2 (UniProt P26641): the log2 fold change was 0.037.
With DLD (UniProt P09622), the log2 fold change is 0.
The result for DTWD1 (UniProt Q8N5C7) reads -0.027; that for CTSV (UniProt O60911), 0.032.
The result for FAM122A (UniProt Q96E09) reads -0.016; that for DTNBP1 (UniProt Q96EV8), 0.01.
Consider ERLIN2 (UniProt O94905), for which the log2 fold change is -0.003.
On to EIF3J (UniProt O75822), for which the log2 fold change is 0.046.
With CTSB (UniProt P07858), the log2 fold change was 0.015.
With CTU1 (UniProt Q7Z7A3) the figure was 0; with DHRS7B (UniProt Q6IAN0), -0.004; with EIF4A1 (UniProt P60842), 0.026.
Turning to DNAJC24 (UniProt Q6P3W2), the log2 fold change is 0.008.
The result for DCUN1D1 (UniProt Q96GG9) reads 0.013.
As to DCAF10 (UniProt Q5QP82), the log2 fold change is -0.006.
With DBR1 (UniProt Q9UK59) the figure was -0.022; with EOGT (UniProt Q5NDL2), -0.026.
With EIF2AK1 (UniProt Q9BQI3) the figure was -0.017.
The result for DHCR24 (UniProt Q15392) reads 0.088; that for DTYMK (UniProt P23919), -0.011; that for ELOVL1 (UniProt Q9BW60), 0.028.
In the case of FAM118B (UniProt Q9BPY3), the log2 fold change is 0.093.
Consider EED, A0A5F9ZI63, for which the log2 fold change was -0.038.
The result for DHRS3 (UniProt O75911) reads -0.048.
For EIF4E2 (UniProt O60573), the log2 fold change was 0.083.
The result for DHX16 (UniProt O60231) reads 0.032; that for ESYT1 isoform 2 (UniProt Q9BSJ8), 0.046.
With FAM114A2 (UniProt Q9NRY5) the figure was 0.01.
